A short description of assay [1]: NCI Yeast Anticancer Drug Screen. Data for the rad50 strain (AID 155).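 Also: 0% = growth of vehicle-only cultures of the same strain.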 As to conditions: S. cerevisiae rad50 strain growth inhibition, active compounds read high. A digest of the protocol: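 Readout: growth inhibition relative to vehicle-treated cultures. Compound exposure was carried out in a genetically defined yeast strain deficient in DNA damage repair.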
Assay [2] in a line: NCI Yeast Anticancer Drug Screen. Data for the mec2-1 strain (AID 157). Conditions: S. cerevisiae mec2-1 strain, active compounds read high. A digest of the protocol:
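Each compound was tested on mec2-1 yeast, a strain altered in DNA damage repair or cell cycle control. Growth inhibition is reported relative to vehicle.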

Assay [3] can be described thus: NCI Yeast Anticancer Drug Screen. Data for the sgs1 mgt1 strain (AID 161).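 Also: 0% = growth of cultures given vehicle only.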 As to conditions: S. cerevisiae sgs1 mgt1 strain, active compounds read high. A digest of the protocol: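 Mutant yeast exposed to compound; growth scored against vehicle-only wells.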
The nature of assay [4]: NCI Yeast Anticancer Drug Screen. Data for the cln2 rad14 strain (AID 165).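 Also: 0% = growth equal to vehicle treated cultures.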 Conditions: S. cerevisiae cln2 rad14 strain, active compounds read high. A digest of the protocol: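 Test compounds were added to cln2 rad14 yeast cultures; inhibition of growth was then determined by comparison with vehicle treatment.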
Assay [5] can be described thus: NCI Yeast Anticancer Drug Screen. Data for the bub3 strain (AID 167). Conditions: S. cerevisiae bub3 mutant strain, active compounds read high. A digest of the protocol:
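Readout: yeast growth inhibition, expressed relative to vehicle-only wells. The test organism is a mutant strain from a panel with lesions in DNA repair or checkpoint genes.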

A short description of assay [6]: NCI Yeast Anticancer Drug Screen. Data for the mlh1 rad18 strain (AID 175). As to conditions: S. cerevisiae mlh1 rad18 strain growth inhibition, active compounds read high. A digest of the protocol: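 Inhibition values reflect reduced growth of mutant yeast versus vehicle-treated controls following compound exposure; the mutations affect DNA damage repair.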
Where [7] appears, read: at 5.0 µM (retest, dose inferred, filed as 0.5).
[8] abbreviates: at 50.0 µM (retest, dose inferred, filed as 5.0).

The panel holds about 79,000 compounds, 15% with a hit somewhere; the sample as a whole holds those more often. Unmarked numbers belong to inactive results. The source made the active and inactive calls. Rule as the data show it: active = growth inhibition above about 70%; inactive = the rest.

As for `CNC(C)C(=O)c1ccc2ccc3ccccc3c2c1` (configuration not stated), the growth inhibition in assay [1] (setting [7]) was -3%; in assay [1] (setting [8]) it was 24%; in assay [1] (at 50.0 µM) it was 54.5%; in assay [2] (setting [7]), -5%; in assay [2] (setting [8]), 12%; in assay [2] (at 50.0 µM), 46.6%. For the same compound, the growth inhibition was -2% in assay [3] (setting [7]); 34% in assay [3] (setting [8]); 58.9% in assay [3] (at 50.0 µM); 0% in assay [4] (setting [7]); 16% in assay [4] (setting [8]); 17.6% in assay [4] (at 50.0 µM). Moreover, the growth inhibition in assay [5] (setting [7]) is -3%; in assay [5] (setting [8]), 24%; in assay [5] (at 50.0 µM) it was 67.8%; in assay [6] (setting [7]), -6%; in assay [6] (setting [8]), 28%; in assay [6] (at 50.0 µM) it was 71.5% (active).
In the case of `N#CC(C(=O)C(N)=O)c1ccc(Cl)cc1Cl` (configuration not stated), the growth inhibition is 0% in assay [1] (setting [7]); -2% in assay [1] (setting [8]); 82.2% (active) in assay [1] (at 50.0 µM); 1% in assay [2] (setting [7]); 6% in assay [2] (setting [8]); 99.6% (active) in assay [2] (at 50.0 µM). The growth inhibition in assay [3] (setting [7]) was 1%; in assay [3] (setting [8]) it was 0%; in assay [3] (at 50.0 µM), 99.6% (active); in assay [4] (setting [7]) it was -4%; in assay [4] (setting [8]) it was 8%; in assay [4] (at 50.0 µM), 91.3% (active). The growth inhibition in assay [5] (setting [7]) is -1%; in assay [5] (setting [8]), 21%; in assay [5] (at 50.0 µM) it was 96.6% (active); in assay [6] (setting [7]), -3%; in assay [6] (setting [8]) it was 2%; in assay [6] (at 50.0 µM) it was 99.2% (active).
Turning to `CC(c1ccccc1)[P+](c1ccccc1)(c1ccccc1)c1ccccc1` (configuration not stated), the growth inhibition in assay [1] (setting [7]) is 5%; in assay [1] (setting [8]), 97% (active); in assay [1] (at 50.0 µM), 97.8% (active); in assay [2] (setting [7]), 13%; in assay [2] (setting [8]) it was 97% (active); in assay [2] (at 50.0 µM), 97.5% (active). The growth inhibition in assay [3] (setting [7]) was 11%; in assay [3] (setting [8]) it was 98% (active); in assay [3] (at 50.0 µM), 97.7% (active); in assay [4] (setting [7]), -4%; in assay [4] (setting [8]) it was 95% (active); in assay [4] (at 50.0 µM), 96.8% (active). Besides, the growth inhibition in assay [5] (setting [7]) was 6%; in assay [5] (setting [8]), 99% (active); in assay [5] (at 50.0 µM), 96.1% (active); in assay [6] (setting [7]) it was 16%; in assay [6] (setting [8]), 97% (active); in assay [6] (at 50.0 µM) it was 98% (active).
For `O=[N+]([O-])c1cc(C(F)(F)F)ccc1SSc1ccc(C(F)(F)F)cc1[N+](=O)[O-]`, the growth inhibition in assay [1] (setting [7]) was 45%; in assay [1] (setting [8]) it was 86% (active); in assay [1] (at 50.0 µM), 60.9%; in assay [2] (setting [7]) it was 39%; in assay [2] (setting [8]), 88% (active); in assay [2] (at 50.0 µM), 50%. For the same compound, the growth inhibition in assay [3] (setting [7]) is 42%; in assay [3] (setting [8]) it was 93% (active); in assay [3] (at 50.0 µM), 68.5%; in assay [4] (setting [7]), 42%; in assay [4] (setting [8]), 64%; in assay [4] (at 50.0 µM), 54.7%. Besides, the growth inhibition in assay [5] (setting [7]) was 42%; in assay [5] (setting [8]) it was 92% (active); in assay [5] (at 50.0 µM), 66.7%; in assay [6] (setting [7]), 59%; in assay [6] (setting [8]), 88% (active); in assay [6] (at 50.0 µM) it was 58.4%.
On to `CCCCCCCCCCCCCCC[C@@H](O)C[N+](C)(C)CCO`, for which the growth inhibition in assay [1] (setting [7]) was 28%; in assay [1] (setting [8]), 98% (active); in assay [1] (at 50.0 µM), 90.5% (active); in assay [2] (setting [7]), 91% (active); in assay [2] (setting [8]), 99% (active); in assay [2] (at 50.0 µM), 92.8% (active). Moreover, the growth inhibition was 50% in assay [3] (setting [7]); 98% (active) in assay [3] (setting [8]); 90% (active) in assay [3] (at 50.0 µM); 42% in assay [4] (setting [7]); 98% (active) in assay [4] (setting [8]); 88.5% (active) in assay [4] (at 50.0 µM). Also, the growth inhibition in assay [5] (setting [7]) is 69%; in assay [5] (setting [8]), 98% (active); in assay [5] (at 50.0 µM), 87.1% (active); in assay [6] (setting [7]), 57%; in assay [6] (setting [8]), 98% (active); in assay [6] (at 50.0 µM), 92.3% (active).
In the case of `CC/C(=C(\CC)c1ccc(O)c(CN(CCO)CCO)c1)c1ccc(O)cc1`, the growth inhibition was -3% in assay [1] (setting [7]); 11% in assay [1] (setting [8]); 36.9% in assay [1] (at 50.0 µM); -1% in assay [2] (setting [7]); 5% in assay [2] (setting [8]); 22.2% in assay [2] (at 50.0 µM). Further, the growth inhibition in assay [3] (setting [7]) was -2%; in assay [3] (setting [8]) it was 28%; in assay [3] (at 50.0 µM), 69.2%; in assay [4] (setting [7]) it was 0%; in assay [4] (setting [8]), -1%; in assay [4] (at 50.0 µM), 0.6%. Besides, the growth inhibition was -5% in assay [5] (setting [7]); 25% in assay [5] (setting [8]); 12.5% in assay [5] (at 50.0 µM); -2% in assay [6] (setting [7]); 33% in assay [6] (setting [8]); 73.6% (active) in assay [6] (at 50.0 µM).
Turning to `COc1cc(Cc2n[nH]c(=S)n2-c2ccccc2)c(S(=O)(=O)N2CCOCC2)cc1OC`, the growth inhibition is 4% in assay [1] (setting [7]); 1% in assay [1] (setting [8]); -10.2% in assay [1] (at 50.0 µM); -2% in assay [2] (setting [7]); -5% in assay [2] (setting [8]); -5.2% in assay [2] (at 50.0 µM). The growth inhibition in assay [3] (setting [7]) is 9%; in assay [3] (setting [8]), -6%; in assay [3] (at 50.0 µM), -0.7%; in assay [4] (setting [7]), 1%; in assay [4] (setting [8]) it was 0%; in assay [4] (at 50.0 µM), 82.7% (active). Also, the growth inhibition in assay [5] (setting [7]) is -3%; in assay [5] (setting [8]), 7%; in assay [5] (at 50.0 µM) it was -32%; in assay [6] (setting [7]) it was -2%; in assay [6] (setting [8]), -62%; in assay [6] (at 50.0 µM), 11.4%.
Regarding `CO/N=C/c1ccc([N+](=O)[O-])s1`, the growth inhibition in assay [1] (setting [7]) is -147%; in assay [1] (setting [8]), 95% (active); in assay [1] (at 50.0 µM), 65.7%; in assay [2] (setting [7]), -44%; in assay [2] (setting [8]), 80% (active); in assay [2] (at 50.0 µM) it was 16.6%. Besides, the growth inhibition in assay [3] (setting [7]) was -51%; in assay [3] (setting [8]) it was 71% (active); in assay [3] (at 50.0 µM), 33.8%; in assay [4] (setting [7]), -63%; in assay [4] (setting [8]) it was 48%; in assay [4] (at 50.0 µM) it was 7.5%. Further, the growth inhibition is -61% in assay [5] (setting [7]); 76% (active) in assay [5] (setting [8]); 29.7% in assay [5] (at 50.0 µM); -108% in assay [6] (setting [7]); 94% (active) in assay [6] (setting [8]); 75.5% (active) in assay [6] (at 50.0 µM).
Regarding `Fc1ccc(CSC(=S)Nc2cccc(C(F)(F)F)c2)cc1`, the growth inhibition is 10% in assay [1] (setting [7]); 99% (active) in assay [1] (setting [8]); 99.6% (active) in assay [1] (at 50.0 µM); 9% in assay [2] (setting [7]); 100% (active) in assay [2] (setting [8]); 99.8% (active) in assay [2] (at 50.0 µM). For the same compound, the growth inhibition is 12% in assay [3] (setting [7]); 100% (active) in assay [3] (setting [8]); 99.7% (active) in assay [3] (at 50.0 µM); 3% in assay [4] (setting [7]); 99% (active) in assay [4] (setting [8]); 99.5% (active) in assay [4] (at 50.0 µM). The growth inhibition in assay [5] (setting [7]) was -2%; in assay [5] (setting [8]), 100% (active); in assay [5] (at 50.0 µM), 99.7% (active); in assay [6] (setting [7]) it was 7%; in assay [6] (setting [8]), 99% (active); in assay [6] (at 50.0 µM) it was 99.5% (active).

Source of the values: PubChem BioAssay (NCI).
